Calls of active or inactive are those of the source. Unless noted, the rule behind the calls is not given here.

Among the data in PubChem BioAssay are z-score and composite z-score values, retold here.

Test [1] in a line: resazurin metabolic signal in HepG2 cells – cell-based, resazurin fluorescence, 24 h, PK04 Diversity Set, profiling panel (AID 1172). Note: test concentration not given here. The following applies: HepG2 viability, higher = more signal.
Test [2] is described as follows: budding yeast growth changes without added modifier – OD600, strain BY4716, 24 h, basal condition, primary screen (AID 1173). As to conditions: S. cerevisiae BY4716 growth, OD600, 24 h; higher = more signal, called active from +8 up or from −8 down.
A short description of test [3]: viability profiling in MM1S myeloma cells – cell-based, resazurin fluorescence, basal, 24 h, PK04 Diversity Set, profiling panel (AID 1174).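 Note: MM1S multiple myeloma cell line; test concentration not given here.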 The following applies: higher = more signal, called active from +8 up or from −8 down.
Test [4] deals with Dihydroorotate dehydrogenase (quinone), mitochondrial (Plasmodium falciparum (isolate 3D7)) (UniProt Q08210). Nature of the test: inhibition of P. falciparum DHODH – biochemical, C-terminal His tag, absorbance 600 nm, primary screen (AID 1175).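 Note: recombinant parasite enzyme with a five histidine tag at its C terminus; test concentration not given here.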 The following applies: PfDHODH enzyme, DCIP absorbance 600 nm; higher = more signal, called active from +8 up or from −8 down.
A short description of test [5]: inhibition of PAO1 biofilm formation – strain PAO1, LB-PBS medium, absorbance 600 nm, primary screen (AID 1176). Note: test concentration not given here. As to conditions: P. aeruginosa PAO1 growth/biofilm, A600, 12 h; higher = more signal.
A short description of test [6]: growth modulation of vineyard yeast isolate – strain RM11-1a, OD600, basal, 24 h, primary screen (AID 1177).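 Note: cultures grown under basal conditions with no added stressor; test concentration not given here.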 The following applies: S. cerevisiae RM11-1a growth, OD600, 24 h; higher = more signal, called active from +8 up or from −8 down.
A short description of test [7]: growth of efflux-deficient E. coli DRC39 – strain DRC39, OD650, 24 h, E. coli filamentation inducers, primary screen (AID 1178).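 Note: growth measured as culture turbidity by optical density at 650 nm; test concentration not given here.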 The following applies: E. coli DRC39 acrAB, higher = more signal, called active from +8 up or from −8 down.
The nature of test [8]: growth of efflux-deficient E. coli DRC39 – strain DRC39, OD650, 48 h, E. coli filamentation inducers, primary screen (AID 1179).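 Note: screen aims at cell division blockers that make cells filament.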 As to conditions: E. coli DRC39 delta-acrAB growth, higher = more signal, called active from +8 up or from −8 down.
The nature of test [9]: viability profiling in RPMI8226 myeloma cells – cell-based, resazurin fluorescence, basal, 24 h, PK04 Diversity Set, profiling panel (AID 1180).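 Note: RPMI8826 multiple myeloma cell line at 5000 cells per well; test concentration not given here.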 As to conditions: higher = more signal.
Test [10] addresses E3 ubiquitin-protein ligase XIAP (Homo sapiens) (UniProt P98170). Nature of the test: small molecules binding XIAP protein – biophysical, small-molecule microarray, fluorescence 635 nm, primary screen (AID 1181).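 Note: score merges 667 nm emission and signal to noise over triplicate slides.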 The following applies: higher = more signal.

Chain of E3 ubiquitin-protein ligase XIAP (Homo sapiens) (P98170 whole entry, looked up): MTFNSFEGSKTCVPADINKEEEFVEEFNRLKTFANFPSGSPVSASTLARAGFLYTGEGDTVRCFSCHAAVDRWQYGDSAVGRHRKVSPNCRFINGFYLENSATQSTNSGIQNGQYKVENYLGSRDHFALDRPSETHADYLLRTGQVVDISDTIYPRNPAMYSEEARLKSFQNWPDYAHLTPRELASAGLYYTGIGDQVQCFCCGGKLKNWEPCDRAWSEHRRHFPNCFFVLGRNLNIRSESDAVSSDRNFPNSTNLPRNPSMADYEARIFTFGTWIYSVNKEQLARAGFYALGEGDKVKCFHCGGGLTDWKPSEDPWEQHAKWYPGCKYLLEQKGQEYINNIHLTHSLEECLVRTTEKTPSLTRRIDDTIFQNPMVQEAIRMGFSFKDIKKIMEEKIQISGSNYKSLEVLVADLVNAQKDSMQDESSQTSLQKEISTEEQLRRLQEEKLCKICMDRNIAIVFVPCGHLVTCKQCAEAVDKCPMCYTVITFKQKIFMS
Chain of Dihydroorotate dehydrogenase (quinone), mitochondrial (Plasmodium falciparum (isolate 3D7)) (Q08210 whole entry, looked up): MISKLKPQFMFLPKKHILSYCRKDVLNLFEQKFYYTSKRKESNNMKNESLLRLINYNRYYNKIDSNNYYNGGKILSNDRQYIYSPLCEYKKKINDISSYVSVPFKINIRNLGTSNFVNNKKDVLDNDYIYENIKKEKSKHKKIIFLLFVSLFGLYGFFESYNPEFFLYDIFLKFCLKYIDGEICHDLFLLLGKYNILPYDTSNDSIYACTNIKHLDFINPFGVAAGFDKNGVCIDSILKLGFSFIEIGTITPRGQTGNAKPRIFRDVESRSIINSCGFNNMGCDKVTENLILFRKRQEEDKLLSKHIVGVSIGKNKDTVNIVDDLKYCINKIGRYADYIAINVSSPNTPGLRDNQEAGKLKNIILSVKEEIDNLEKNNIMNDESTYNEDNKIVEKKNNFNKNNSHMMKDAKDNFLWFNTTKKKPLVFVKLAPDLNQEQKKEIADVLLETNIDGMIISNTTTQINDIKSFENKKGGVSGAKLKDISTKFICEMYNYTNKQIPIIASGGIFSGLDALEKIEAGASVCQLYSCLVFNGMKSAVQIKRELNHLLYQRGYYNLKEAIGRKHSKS

Regarding `O=C(NCC(O)CO)[C@@]1(Cc2ccccc2)COC(c2ccc(OCCCO)cc2)=N1` (stereo not given in full), the z-score was 0.55 in [1]; -0.339 (inactive) in [2]; -0.322 (inactive) in test [3]; 0.385 (inactive) in [5]; 0.0962 (inactive) in test [6]; 0.187 (inactive) in test [7]. The z-score was 0.276 (inactive) in test [8] and 0.0244 in test [9]. Besides, the composite z-score in [4] is -0.815 (inactive); in [10], -0.135.
Take `OCCCc1cc[n+](Cc2cccc(OC(F)(F)F)c2)cc1`: the z-score was 0.887 in test [1]; -1.08 (inactive) in [2]; 0.499 (inactive) in test [3]; 0.0898 (inactive) in test [5]; 0.616 (inactive) in [6]; 0.453 (inactive) in test [7]. The z-score was 0.159 (inactive) in test [8] and -0.326 in [9]. Moreover, the composite z-score in test [4] is -3.59 (inactive); in test [10] it was 0.337.
Take `NC(=O)[C@]1(Cc2ccccc2)N=C(c2ccc(OCCCO)cc2)O[C@@H]1c1ccccc1`: the z-score in [1] was -0.3; in test [2], -1.06 (inactive); in test [3], -1.02 (inactive); in test [5] it was 0.246 (inactive); in test [6], 0.569 (inactive); in test [7], 0.0671 (inactive). Moreover, the z-score was -1.24 (inactive) in [8] and -0.189 in test [9]. For the same molecule, the figures for the composite z-score in test [4] and in test [10] were 0.417 (inactive) and 0.16, respectively.
On to `C=CCN1C(=O)[C@@]2(O[C@@H](CCO)[C@H]([Si](C)(C)c3ccc(OC)cc3)[C@H]2C)c2cc(N3C(=O)COc4ccccc43)ccc21`, for which the z-score in test [1] was -6.28; in test [2] it was 0.445 (inactive); in test [3], -8.85 (active); in test [5] it was -0.258 (inactive); in [6] it was 3.31 (inactive); in test [7] it was 1.09 (inactive). For the same molecule, the z-score is 0.338 (inactive) in [8] and -6.27 in test [9]. In addition, the composite z-score in [4] is 0.428 (inactive); in test [10], -0.031.
For the molecule `CCCC[C@H]1C[C@@H]1[C@@H]1N(P(=O)(c2ccccc2)c2ccccc2)[C@](CO)(c2ccccc2)CC12CC2`, the z-score was -0.544 in test [1]; 0.402 (inactive) in [2]; -1.93 (inactive) in test [3]; 0.411 (inactive) in test [5]; 1.14 (inactive) in test [6]; 0.0779 (inactive) in [7]. Moreover, the z-score in [8] was -0.872 (inactive); in test [9], -6.02. The composite z-score in [4] was -0.152 (inactive); in test [10], 0.247.
As to `COc1ccc(C(=O)Nc2cccc(CN3C(=O)[C@@]4(O[C@@H](CCn5cc([C@H](O)c6ccccc6)nn5)[C@H]([Si](C)(C)c5ccc(OC)cc5)[C@H]4C)c4ccccc43)c2)cc1`, the z-score in [1] was -2.55; in [2], -1.74 (inactive); in [3] it was -6.53 (inactive); in [5], 1.38 (inactive); in test [6], 0.588 (inactive); in test [7], 0.259 (inactive). In addition, the z-score in [8] is -0.237 (inactive); in test [9], -6.13. Further, the composite z-score was -0.0516 (inactive) in test [4] and -0.0228 in test [10].
Consider `Cc1cc(C)c(C(O)C2C=CC3C(=O)NC(=O)C3N2Nc2ccccn2)c(C)c1` (stereo not given), for which the z-score in test [1] is -1.25; in test [2], 0.705 (inactive); in test [3] it was -1.78 (inactive); in test [5] it was 0.9 (inactive); in test [6], 0.276 (inactive); in test [7] it was -0.579 (inactive). Besides, the z-score in test [8] is -0.342 (inactive); in test [9], -0.68. Moreover, the composite z-score in test [4] is 1.41 (inactive); in test [10], 0.203.
As for `O=C(N1CCCCC1)[C@]1(CCS(=O)(=O)c2ccccc2)N=C(c2ccc(OCCCO)cc2)O[C@@H]1c1ccccc1`, the z-score in test [1] is 0.0192; in test [2], -0.678 (inactive); in [3] it was -2.49 (inactive); in test [5] it was -0.345 (inactive); in test [6] it was 0.525 (inactive); in [7], 0.779 (inactive). The figures for the z-score in [8] and in test [9] were -0.385 (inactive) and -1.61, respectively. Further, the values for the composite z-score in test [4] and in test [10] were 0.813 (inactive) and 0.0257, respectively.
Consider `CCOC1=C2C(c3ccc(C)cc3)N(S(=O)(=O)c3ccc(C)cc3)CC2n2c(=O)n(-c3ccccc3)c(=O)n2C1` (stereo not given), for which the z-score in test [1] is -0.994; in test [2], 1.21 (inactive); in [3] it was -0.932 (inactive); in test [5], -0.172 (inactive); in test [6] it was 0.135 (inactive); in [7] it was -0.15 (inactive). Further, the z-score in test [8] is 0.717 (inactive); in test [9], -0.774. For the same molecule, the composite z-score in [4] was -2.05 (inactive); in [10], 0.199.
On to `C=CCCN(CC#C[C@H]1Oc2ccccc2S(=O)(=O)N2CCC[C@@H]12)S(=O)(=O)c1ccc(C)cc1`, for which the z-score was -0.28 in test [1]; -0.0024 (inactive) in test [2]; -1.33 (inactive) in test [3]; 0.425 (inactive) in test [5]; 1.62 (inactive) in test [6]; 0.0069 (inactive) in [7]. Further, the figures for the z-score in test [8] and in test [9] were -0.285 (inactive) and -1.55, respectively. Also, the values for the composite z-score in test [4] and in [10] were 0.711 (inactive) and 0.0027, respectively.
`O=c1cccc(-c2ccccc2)o1`: the z-score in [1] was 0.123; in [2], -5.07 (inactive); in test [3], 0.0841 (inactive); in test [5] it was 0.421 (inactive); in [6], 0.434 (inactive); in test [7] it was -0.438 (inactive). For the same molecule, the z-score in test [8] is 0.0997 (inactive); in test [9], -0.156. The results for the composite z-score in test [4] and in [10] were -0.403 (inactive) and 0.045, respectively.
`CN1C(=O)C2C(C1=O)C1C=C(c3ccc(CO)cc3)C2C(C2CC2)N1Cc1cc2c(cc1Br)OCO2` (stereo not given): the z-score in [1] is -0.698; in test [2], -2.01 (inactive); in test [3] it was -1.31 (inactive); in [5], 0.0061 (inactive); in test [6], -0.889 (inactive); in test [7] it was 0.101 (inactive). Also, the results for the z-score in test [8] and in [9] were -0.0102 (inactive) and -1.47, respectively. The composite z-score was -2.33 (inactive) in [4] and 0.111 in [10].
Regarding `COC(=O)[C@@]1(Cc2ccc(F)cc2)[C@H]2c3cc(C(=O)N4CCCC4)n(CCc4ccc(OC)c(Br)c4)c3C[C@H]2CN1C(=O)c1ccccc1`, the z-score in test [1] was -1.25; in [2], 0.836 (inactive); in test [3], -2.83 (inactive); in test [5], 1.07 (inactive); in test [6], 0.264 (inactive); in [7], -0.588 (inactive). For the same molecule, the z-score in test [8] was 0.123 (inactive); in [9], -4.16. Also, the composite z-score was -0.163 (inactive) in test [4] and 0.183 in test [10].
